This is an account of results in PubChem BioAssay (Tox21).

The nature of assay [1]: qHTS assay to identify small molecule antagonists of the constitutive androstane receptor (CAR) signaling pathway - cell viability counter screen (AID 1224837). Further: nearly all actives have a fitted effect of over 45% in size. In a few lines: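 Counter screen run in HepG2-CYP2B6-hCAR cells: 4 hr settle, compound titration (15 concentrations) with 50 nM CITCO, 23 hr at 37 C/5% CO2, CellTiter-Fluor fluorescence.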
Assay [2] deals with Nuclear receptor subfamily 1 group I member 3 (Homo sapiens) (UniProt Q14994). Nature of the assay: qHTS assay to identify small molecule antagonists of the constitutive androstane receptor (CAR) signaling pathway (AID 1224838). Further: nearly all actives have a fitted effect of over 40% in size. In a few lines:
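Cell line: HepG2 double-stable for hCAR and CYP2B6-2.2kb reporter. Agonist: CITCO, 50 nM final. Compounds: 15 concentrations, 24 h, 37 C. Detection: ONE-Glo luminescence.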
(In qHTS, concentration-response curves come from the screen itself.)

The target is the same in assay [3]. The assay is described as follows: qHTS assay to identify small molecule agonists of the constitutive androstane receptor (CAR) signaling pathway (AID 1224839). Further: nearly all actives have a fitted effect of over 15% in size. In a few lines: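 HepG2 cells stably expressing hCAR and a CYP2B6-2.2kb luciferase reporter were treated with compounds at 15 concentrations plus 0.75 uM PK11195 (final) for 24 h at 37 C; luminescence was read after ONE-Glo addition.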

Assay [4] is described as follows: qHTS assay to identify small molecule antagonists of the estrogen related receptor signaling pathway with the pleiotropic PPARgamma coactivator (PGC) from Tox21 10K library - cell viability counter screen (AID 1224840; active means well fitted cell-killing curve with a large enough effect in the repeat runs, not every such curve was filed as active; further: nearly all actives have a fitted effect of over 40% in size). In a few lines:
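Following seeding of 2,000 PGC/ERR cells/well and 6 hours' incubation, test compounds were delivered in DMSO. The plates then sat 17.5 hours at 37 C before a fluorogenic live-cell protease reagent (CellTiter-Fluor) was read after 30 min.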

Assay [5] in a line: qHTS assay to identify small molecule antagonists of the estrogen related receptor signaling pathway with the pleiotropic PPARgamma coactivator (PGC) from Tox21 10K library (AID 1224841; call rule not given here; further: actives are mostly falling curves and most rising ones were filed inactive; nearly all actives have a fitted effect of over 50% in size; further: potency means the concentration at half of the fitted maximal effect). In a few lines: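 qHTS antagonist format: PGC/ERR cells, 2k/well, compound in DMSO by pin transfer after 6 h attachment, 18 h treatment at 37 C, One-Glo luminescence read at 30 min.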
A short description of assay [6]: qHTS assay to identify small molecule agonists of the estrogen related receptor signaling pathway with the pleiotropic PPARgamma coactivator (PGC) from Tox21 10K library (AID 1224842). Further: nearly all actives have a fitted effect of over 15% in size. In a few lines: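 PGC/ERR reporter cell line, 2,000 cells per well, incubated 6 h at 37 C before 23 nL compound in DMSO was added. After 18 h at 37 C, One-Glo luminescence read following 30 min at room temperature.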

For assay [7], the target named is Thyrotropin receptor (Homo sapiens) (UniProt P16473). The assay is described as follows: qHTS assay to identify small molecule agonists of the thyroid stimulating hormone receptor (TSHR) signaling pathway (AID 1224843; calls by dose curve; further: nearly all actives have a fitted effect of over 45% in size). In a few lines:
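Steps: seed 800 TSHR-HEK293 cells per well; add test compound and hold 30 min at ambient temperature; dispense cAMP-d2 then anti-cAMP cryptate; incubate 1 h at ambient; measure fluorescence intensity.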

Assay [8] can be described thus: qHTS assay to identify small molecule agonists of the hypoxia (HIF-1) signaling pathway - cell viability counter screen (AID 1224844; calls by dose curve; further: nearly all actives have a fitted effect of over 50% in size). In a few lines: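 Cells (HRE-bla ME-180, 2,000 per well) sat 5 hrs at 37C, got compound for 17 hrs, were read for CCF4-AM FRET, and were finally lysed with CellTiter-Glo for a 30 min room-temperature luminescence read.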
Assay [9] in a line: qHTS assay to identify small molecule agonists of H2AX (AID 1224845; active means well fitted activation curve with a large enough effect in the signal ratio in the repeat runs, not every such curve was filed as active; the % refers to the signal ratio). In a few lines:
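Wild-type CHO-K1 cells, plated overnight, exposed 3hr at 37C to 15 concentrations (0.76% DMSO final). Lysed, then HTRF anti-pH2AX (S139) cryptate and anti-H2AX-d2 antibodies, 24 hr room temperature; 665/620 nm emission read.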

Assay [10] in a line: qHTS assay to identify small molecule agonists of the hypoxia (HIF-1) signaling pathway (AID 1224846; active means well fitted activation curve with a large enough effect in the signal ratio in the repeat runs, not every such curve was filed as active; the % refers to the signal ratio). In a few lines: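 A low-serum medium (0.5% dialyzed FBS) holding 2,000 HRE-bla ME-180 cells per well is preincubated for 5 hrs, dosed with compounds by pintool, and kept a further 17 hrs at 37C, 5% CO2 before CCF4-AM FRET detection of beta-lactamase.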
Assay [11] can be described thus: qHTS assay to identify small molecule agonists of H2AX - cell viability counter screen (AID 1224847; calls by dose curve; further: top concentration of the series differs between compounds; nearly all actives have a fitted effect of over 30% in size). In a few lines: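 Wild-type CHO-K1 cells (10% FBS medium) were plated overnight at 37C, exposed to compounds at 15 concentrations for 3 hr at 37C (0.76% DMSO final), and viability was read as CellTiter-Glo luminescence after 30 min at room temperature.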
The nature of assay [12]: qHTS assay to identify small molecule antagonists of the estrogen related receptor (ERR) signaling pathway from Tox21 library (AID 1224848). Further: nearly all actives have a fitted effect of over 50% in size. In a few lines: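 Luminescent reporter read-out (ONE-Glo) from NTP's ERR cell line after 18 h treatment at 37 C with DMSO-dissolved Tox21 compounds; cells pre-plated 6 h beforehand at 2,000 per well.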
A short description of assay [13]: qHTS assay to identify small molecule agonists of the estrogen related receptor (ERR) signaling pathway from Tox21 library (AID 1224849; calls by dose curve; further: nearly all actives have a fitted effect of over 15% in size). The note with it: ERR reporter cell line, ONE-Glo luciferase, 18 h. In a few lines: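 Screening used an NTP-provided ERR luciferase cell line. Compounds in DMSO were added 6 h after seeding and left 18 h at 37 C before a 30 min ONE-Glo step and luminescence reading.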

Assay [14] is described as follows: qHTS RealTime-Glo MT Cell Viability Assay in HepG2 cells - 24 hour (AID 1224867). Further: nearly all actives have a fitted effect of over 50% in size. In a few lines: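 Cells + NanoLuc/prosubstrate dispensed (600 cells/well) → 5 h at 37 C/5% CO2 → compounds in DMSO transferred → 40 h incubation at 37 C, luminescence read at 0, 8, 16, 24, 32, 40 h.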
A short description of assay [15]: qHTS RealTime-Glo MT Cell Viability Assay in HEK293 cells - 32 hour (AID 1224868). In a few lines: (§1)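 Tox21 10K qHTS, HEK293, 600 cells/well, RealTime-Glo reagent co-dispensed with cells; 5 h preincubation, compound by pintool, 37 C, luminescence at 0–40 h.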
Assay [16] can be described thus: A CellTox Green Cytotoxicity Assay to monitor cytotoxicity in HEK293 cells - 0 hour (AID 1224869). Further: nearly all actives have a fitted effect of over 50% in size. In a few lines:
(§2)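 Fluorescence intensity, read at 0, 8, 16, 24, 32 and 40 h of compound treatment, reflected dye binding to DNA of dead HEK293 cells; compounds (23 nL, DMSO) were added 5 h after plating cells with reagent.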

Assay [17] is described as follows: A CellTox Green Cytotoxicity Assay to monitor cytotoxicity in HEK293 cells - 40 hour (AID 1224871). Further: nearly all actives have a fitted effect of over 45% in size. In a few lines: as §2
The nature of assay [18]: qHTS RealTime-Glo MT Cell Viability Assay in HEK293 cells - 16 hour (AID 1224872). In a few lines:
as §1

A short description of assay [19]: qHTS RealTime-Glo MT Cell Viability Assay in HepG2 cells - 8 hour (AID 1224873). Further: nearly all actives have a fitted effect of over 55% in size. In a few lines:
(§3)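 HepG2 cells (600/well) mixed with RealTime-Glo MT reagent, settled 5 h at 37 C/5% CO2 before compound addition. Nonlytic NanoLuc luminescence from viable-cell prosubstrate reduction read repeatedly during 40 h treatment at 37 C.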

The nature of assay [20]: qHTS RealTime-Glo MT Cell Viability Assay in HepG2 cells - 40 hour (AID 1224870). Further: nearly all actives have a fitted effect of over 50% in size. In a few lines: as §3

Values joined by “and” are separate entries in the source; they are usually repeats but may differ in a detail not shown here. Equal entries are not always repeated. Inconclusive results are not listed. Some compounds were tested as several samples or in several runs, with calls that do not always agree. Active and inactive are the calls of the source. Unless noted, the call rests on the fitted dose curve; in most records, active means well fitted curve in the direction sought with a large enough effect in the repeat runs; inconclusive means weak or mixed curves; inactive means no such curve, though single readings can be large; an effect the other way counts as inactive or inconclusive.
On the % scale 0 is the no-effect control and ±100 the full control effect.

Sequence of Thyrotropin receptor (Homo sapiens) (P16473 whole entry, looked up): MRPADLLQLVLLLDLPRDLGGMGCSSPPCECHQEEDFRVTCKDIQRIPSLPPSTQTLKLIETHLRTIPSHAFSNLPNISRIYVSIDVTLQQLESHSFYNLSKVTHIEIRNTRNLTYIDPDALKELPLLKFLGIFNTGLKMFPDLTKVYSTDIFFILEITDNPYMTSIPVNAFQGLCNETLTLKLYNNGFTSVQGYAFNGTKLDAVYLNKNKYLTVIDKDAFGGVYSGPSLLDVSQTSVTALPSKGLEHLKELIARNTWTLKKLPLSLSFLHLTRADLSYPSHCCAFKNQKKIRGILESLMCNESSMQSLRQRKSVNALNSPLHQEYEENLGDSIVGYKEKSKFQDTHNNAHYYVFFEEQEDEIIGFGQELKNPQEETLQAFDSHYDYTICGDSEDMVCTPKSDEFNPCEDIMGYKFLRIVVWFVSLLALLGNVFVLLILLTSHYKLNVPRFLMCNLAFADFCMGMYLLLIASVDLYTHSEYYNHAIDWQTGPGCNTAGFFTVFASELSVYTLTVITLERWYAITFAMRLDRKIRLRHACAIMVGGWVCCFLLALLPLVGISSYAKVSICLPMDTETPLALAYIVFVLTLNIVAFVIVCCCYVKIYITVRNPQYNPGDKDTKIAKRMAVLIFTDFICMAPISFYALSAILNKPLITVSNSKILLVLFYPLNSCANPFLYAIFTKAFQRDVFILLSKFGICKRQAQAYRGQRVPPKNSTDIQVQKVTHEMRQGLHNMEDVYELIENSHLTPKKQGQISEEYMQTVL
Sequence of Nuclear receptor subfamily 1 group I member 3 (Homo sapiens) (Q14994 whole entry, looked up): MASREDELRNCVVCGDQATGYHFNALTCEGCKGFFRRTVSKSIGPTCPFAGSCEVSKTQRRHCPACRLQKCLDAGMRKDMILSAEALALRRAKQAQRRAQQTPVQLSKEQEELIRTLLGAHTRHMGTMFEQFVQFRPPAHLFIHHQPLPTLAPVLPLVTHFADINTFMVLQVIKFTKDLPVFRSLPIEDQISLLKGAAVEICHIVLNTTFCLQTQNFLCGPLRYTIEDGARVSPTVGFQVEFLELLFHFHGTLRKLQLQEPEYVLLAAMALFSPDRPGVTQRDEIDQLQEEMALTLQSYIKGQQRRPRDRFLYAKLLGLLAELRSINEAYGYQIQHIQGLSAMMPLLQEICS

On to `COC(=O)c1ccccc1C(=O)OC`, for which the Potency result in assay [1], in assay [2], in [3], in [4], in assay [7] and in assay [8] was “inactive” in each case. Moreover, the Potency result in assay [9], in assay [11], in assay [12], in [15], in assay [16] and in assay [17] was “inactive” in each case. In assay [5], the Potency is 38.8 µM (active) and inactive. The result in [6], in assay [10], in assay [14], in [18] and in [19] was inactive. Further, the activity change, positive = activation in [13] (at 92.4 µM (top of the series)) was -0.694% (inactive) and 10.9% (active).
Take `CN=C=S`: the Potency result in assay [1], in assay [2], in assay [3], in [4], in assay [5] and in assay [7] was “inactive” each time. The Potency result in assay [8], in assay [9], in [11], in assay [12], in assay [15] and in assay [16] was “inactive” in each case. In addition, the Potency result in assay [17] was “inactive”. Also, the call in assay [6], in assay [10], in [14], in assay [18] and in [19] was inactive. The activity change, positive = activation in assay [13] (at 92.4 µM (top of the series)) was 0.382% (inactive) and 8.43% (inactive).
For `COC(=O)c1ccccc1N`, the Potency entry in [1], in [2], in [3], in assay [4], in assay [5] and in assay [7] was “inactive” each time. For the same molecule, the Potency entry in assay [8], in [9], in assay [11], in assay [12], in assay [15] and in [16] was “inactive” in each case. For the same molecule, the Potency entry in assay [17] was “inactive”. In addition, the molecule was classed as inactive in assay [6], in assay [10], in assay [14], in assay [20], in assay [18] and in [19]. Further, the activity change, positive = activation in [13] (at 92.4 µM (top of the series)) is 4.73% (inactive) and 5.15% (inactive).
For `CN1C(=O)CN=C(c2ccccc2)c2cc(Cl)ccc21`, the Potency entry in [1], in assay [2], in [3], in [4], in assay [5] and in assay [7] was “inactive” each time. Besides, the Potency entry in [8], in assay [9], in assay [11], in assay [12], in assay [15] and in assay [16] was “inactive” in each case. For the same molecule, the Potency result in [17] is “inactive”. Further, the activity change, positive = activation in [13] (at 42.5 µM (top of the series)) is 8.92% (inactive); in [13] (at 92.4 µM (top of the series)) it was -13.2% (inactive). Also, the call in assay [14], in assay [18] and in assay [19] was inactive.
For the molecule `Cc1ccc(N)cc1Cl`, the Potency entry in assay [1], in assay [2], in assay [3], in assay [4], in assay [7] and in assay [8] was “inactive” throughout. Moreover, the Potency entry in assay [9], in [11], in [15], in assay [16] and in assay [17] was “inactive” throughout. Besides, the molecule was classed as inactive in assay [10], in [14], in assay [20], in assay [18] and in [19].
Take `CCC[CH2][Sn]([Cl])([Cl])[Cl]`: the Potency entry in assay [1], in assay [2], in assay [3], in [4], in assay [7] and in assay [8] was “inactive” in each case. Besides, the Potency result in assay [9], in assay [11], in [12], in assay [15], in assay [16] and in [17] was “inactive” throughout. The Potency in assay [5] was 31.1 µM (active). Also, the outcome in assay [6], in assay [10], in assay [14], in assay [20], in [18] and in assay [19] was inactive. The activity change, positive = activation in [13] (at 92.4 µM (top of the series)) was 3.29% (inactive) and -6.08% (inactive).
For the molecule `CC(C)OC(=O)Nc1cccc(Cl)c1`, the Potency entry in assay [1], in assay [4], in [5], in assay [7], in [8] and in [9] was “inactive” throughout. In addition, the Potency entry in assay [12], in assay [15], in assay [16] and in assay [17] was “inactive” in each case. Also, the call in assay [6], in [10], in [14], in [20], in assay [18] and in [19] was inactive. The activity change, positive = activation in assay [13] (at 92.4 µM (top of the series)) is 3.6% (inactive).
